Our source for the Potency and outcome values is PubChem BioAssay (NCATS).

SMILES strings stand for the structures. “And” between values parts separate entries of the source, which are not always exact repeats. Identical values can stand only once. Records with an inconclusive call do not appear. A call without a number means that no potency is given here. Where a structure was tested more than once in an assay, its records may differ in their call. The source made the active and inactive calls. Unless noted, calls come from the whole dose curve; as a rule, active = well fitted curve in the direction sought with a large enough effect; inconclusive = small, poorly fitted or top-dose-only effect, or another doubt; inactive = no such curve, though single readings can be large; an effect the other way counts as inactive or inconclusive.

The nature of experiment [1]: Cellular Toxicity (caspase-3) NIH 3T3 (AID 666).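 Note: caspase signal read after 16 h compound exposure.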 Note: potency is the fitted concentration of half-maximal effect. Particulars: NIH 3T3 caspase-3 activation, apoptosis/toxicity; series mostly up to 92.2 µM. An outline of the steps: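 NIH 3T3, 1000 cells/well, 5 hr settle then 16 hr compound at 37°C; Caspase-Glo 3/7, 20 min RT, luminescence. DMSO = basal, 100 uM tamoxifen = 100%. Hill-equation AC50, qHTS.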
Experiment [2] deals with Guanine nucleotide-binding protein G(i) subunit alpha-1 (Homo sapiens) (UniProt P63096). As to the kind of experiment: qHTS Assay for Inhibitors of RGS12 GoLoco Motif Activity (Green Fluorophore) (AID 879).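 Note: negative values mean loss of peptide binding seen as reduced polarization.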 Particulars: Galphai1/FITC-RGS12 GoLoco peptide, fluorescence polarization; series mostly up to 57.1 µM. An outline of the steps:
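A drop in FITC polarization marked displacement of the FITC-tagged RGS12 GoLoco peptide (10 nM) from Gαi1 (50 nM). Compounds were incubated 10 min at room temperature in Tris pH 7.5 buffer containing 150 mM NaCl, 0.1 mM GDP and 0.05% NP40; unlabeled peptide titration served as control.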
A general note: Quantitative high-throughput screening tests each substance at several concentrations.

The target in experiment [3] is Cytochrome P450 3A4 (Homo sapiens) (UniProt P08684). As to the kind of experiment: qHTS Assay for Inhibitors and Substrates of Cytochrome P450 3A4 (AID 884). Note: nearly all actives have a fitted effect of over 50% in size. Note: potency is the fitted concentration of half-maximal effect. The note with it: recombinant CYP3A4, Luciferin-PPXE luminescence; series mostly up to 57.1 µM. The method in brief:
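Luminescent readout of luciferin produced by CYP3A4 (20 nM) dealkylation of Luciferin-PPXE, 25 uM (its KM). NADPH-driven reaction ran 60 min at RT after 10 min compound preincubation; data scaled to 57 uM ketoconazole as 100% inhibition.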

The nature of experiment [4]: Confirmation and Secondary Assay for Modulators of Hemoglobin Beta Chain Splicing at IVS2 654 locus (AID 910).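 Note: HeLa cells stably carrying EGFP split by mutant beta-globin IVS2-654 intron.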 Particulars: HeLa EGFP-654 splicing reporter, GFP fluorescence, 48 h; series mostly up to 46.1 µM. The method in brief:
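HeLa cells stably expressing EGFP interrupted by β-globin IVS2-654 intron, seeded overnight in Opti-MEM/2% FCS, then treated 2 days at 37 °C. Restored splicing read as total peak GFP intensity per well by laser scanning cytometry (488 nm excitation, 500–520 nm emission); 500 nM antisense PNA as control.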

The target in experiment [5] is Cytochrome P450 3A4 (Homo sapiens) (UniProt P08684). As to the kind of experiment: qHTS Assay for Activators of Cytochrome P450 3A4 (AID 885). Note: nearly all actives have a fitted effect of over 65% in size. Note: potency is the fitted concentration of half-maximal effect. Particulars: recombinant CYP3A4, Luciferin-PPXE luminescence, 60 min; series mostly up to 57.1 µM. The method in brief:
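CYP3A4 activity: Luciferin-PPXE O-dealkylation, 25uM substrate, 200mM KPO4, RT throughout. Read-out is luciferase luminescence; higher values reflect activation.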

The target in experiment [6] is Cytochrome P450 2C19 (Homo sapiens) (UniProt P33261). The experiment in a line: qHTS Assay for Inhibitors and Substrates of Cytochrome P450 2C19 (AID 899). Note: nearly all actives have a fitted effect of over 60% in size. Note: potency is the fitted concentration of half-maximal effect. Particulars: recombinant CYP2C19, luciferin-H EGE luminescence; series mostly up to 57.1 µM. An outline of the steps: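 Signal comes from luciferase acting on luciferin released by CYP2C19-mediated hydroxylation of Luciferin-H EGE, 10uM (KM). Assay mix: 5nM enzyme, 50mM KPO4; 60 min at 37C with NADPH regeneration. Data normalized against 57uM ketoconazole.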

The target of experiment [7] is Cytochrome P450 2C9 (Homo sapiens) (UniProt P11712). As to the kind of experiment: qHTS Assay for Inhibitors and Substrates of Cytochrome P450 2C9 (AID 883). Note: nearly all actives have a fitted effect of over 60% in size. Note: potency is the fitted concentration of half-maximal effect. The note with it: recombinant CYP2C9, luciferin-H luminescence, 60 min; series mostly up to 57.1 µM. The method in brief:
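Signal: luciferase luminescence reporting luciferin produced by CYP2C9. Conditions: 10nM enzyme, Luciferin-H 100uM at KM, 25mM KPO4, 37C, 60 min NADPH-driven reaction. Reference: 57uM sulphaphenazole as 100% inhibition.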

Experiment [8] concerns the target Cytochrome P450 2D6 (Homo sapiens) (UniProt P10635). As to the kind of experiment: qHTS Assay for Inhibitors and Substrates of Cytochrome P450 2D6 (AID 891). Note: nearly all actives have a fitted effect of over 60% in size. Note: potency is the fitted concentration of half-maximal effect. Particulars: recombinant CYP2D6, luciferin-ME EGE luminescence; series mostly up to 57.1 µM. The method in brief: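 Luminescent read-out of luciferin formed by 5 nM human CYP2D6 demethylating 30 uM Luciferin-ME EGE (Km level) over 60 min at room temperature after NADPH regeneration addition. Data normalized to full inhibition by 1.43 uM quinidine.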

Experiment [9] in a line: qHTS Assay for Identification of Small Molecule Antagonists for NFkB Signaling Pathway (AID 895; active = well fitted inhibition curve with a large enough effect in the signal ratio, with a control signal flat, not every such curve was filed as active; the % refers to the signal ratio). The note with it: NFkB beta-lactamase reporter cells, FRET ratio 460/530, stimulated with 10 pM TNF alpha; series mostly up to 38.3 µM. An outline of the steps: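 ME-180 NFkB-bla cells (beta-lactamase under NFkB response element), plated overnight, treated with compound then 10 pM TNF alpha (about EC50) for 5 hrs at 37 C. LiveBLAzer FRET read at 460/530 nm emission, 405 nm excitation.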

Chain of Cytochrome P450 2C19 (Homo sapiens) (P33261 whole entry, looked up): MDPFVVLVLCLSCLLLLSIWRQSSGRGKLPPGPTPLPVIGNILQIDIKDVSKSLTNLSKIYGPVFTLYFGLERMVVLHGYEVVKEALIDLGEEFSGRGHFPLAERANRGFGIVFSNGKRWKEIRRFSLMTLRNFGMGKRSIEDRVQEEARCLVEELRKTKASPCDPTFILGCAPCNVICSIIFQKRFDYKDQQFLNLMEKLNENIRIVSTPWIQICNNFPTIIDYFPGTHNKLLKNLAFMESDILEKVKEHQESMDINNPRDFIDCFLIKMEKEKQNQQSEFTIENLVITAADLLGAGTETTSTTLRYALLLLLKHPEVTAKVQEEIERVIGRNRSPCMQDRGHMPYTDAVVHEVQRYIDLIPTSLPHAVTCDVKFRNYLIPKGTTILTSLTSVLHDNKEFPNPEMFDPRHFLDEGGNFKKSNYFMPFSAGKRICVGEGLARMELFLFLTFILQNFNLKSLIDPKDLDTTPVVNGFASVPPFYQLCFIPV
Chain of Cytochrome P450 3A4 (Homo sapiens) (P08684 whole entry, looked up): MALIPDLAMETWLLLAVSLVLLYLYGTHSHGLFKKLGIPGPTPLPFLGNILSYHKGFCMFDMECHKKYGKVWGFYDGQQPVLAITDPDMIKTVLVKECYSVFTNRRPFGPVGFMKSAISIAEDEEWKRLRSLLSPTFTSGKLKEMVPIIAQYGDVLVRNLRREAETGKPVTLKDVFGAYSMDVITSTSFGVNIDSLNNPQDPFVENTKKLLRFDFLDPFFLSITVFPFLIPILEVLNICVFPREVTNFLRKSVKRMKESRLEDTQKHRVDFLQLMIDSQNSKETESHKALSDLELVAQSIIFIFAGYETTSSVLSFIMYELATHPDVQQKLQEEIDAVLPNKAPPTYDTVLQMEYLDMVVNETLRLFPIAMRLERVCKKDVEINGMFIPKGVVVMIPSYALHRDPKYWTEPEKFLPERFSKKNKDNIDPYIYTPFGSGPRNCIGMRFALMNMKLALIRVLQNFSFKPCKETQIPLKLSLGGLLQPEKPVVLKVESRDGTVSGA
Chain of Cytochrome P450 2D6 (Homo sapiens) (P10635 whole entry, looked up): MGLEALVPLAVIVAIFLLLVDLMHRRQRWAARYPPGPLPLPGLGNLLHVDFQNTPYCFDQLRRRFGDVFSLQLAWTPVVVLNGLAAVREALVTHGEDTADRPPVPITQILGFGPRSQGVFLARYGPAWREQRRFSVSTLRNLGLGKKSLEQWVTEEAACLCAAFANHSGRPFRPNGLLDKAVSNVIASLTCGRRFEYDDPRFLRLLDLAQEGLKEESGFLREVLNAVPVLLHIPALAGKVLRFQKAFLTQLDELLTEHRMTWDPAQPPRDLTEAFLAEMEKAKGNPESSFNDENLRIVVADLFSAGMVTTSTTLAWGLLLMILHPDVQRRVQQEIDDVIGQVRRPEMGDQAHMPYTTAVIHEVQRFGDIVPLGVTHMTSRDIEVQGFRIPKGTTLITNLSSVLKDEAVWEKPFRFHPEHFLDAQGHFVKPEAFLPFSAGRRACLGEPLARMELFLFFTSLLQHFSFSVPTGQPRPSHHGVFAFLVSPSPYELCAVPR
Chain of Guanine nucleotide-binding protein G(i) subunit alpha-1 (Homo sapiens) (P63096 whole entry, looked up): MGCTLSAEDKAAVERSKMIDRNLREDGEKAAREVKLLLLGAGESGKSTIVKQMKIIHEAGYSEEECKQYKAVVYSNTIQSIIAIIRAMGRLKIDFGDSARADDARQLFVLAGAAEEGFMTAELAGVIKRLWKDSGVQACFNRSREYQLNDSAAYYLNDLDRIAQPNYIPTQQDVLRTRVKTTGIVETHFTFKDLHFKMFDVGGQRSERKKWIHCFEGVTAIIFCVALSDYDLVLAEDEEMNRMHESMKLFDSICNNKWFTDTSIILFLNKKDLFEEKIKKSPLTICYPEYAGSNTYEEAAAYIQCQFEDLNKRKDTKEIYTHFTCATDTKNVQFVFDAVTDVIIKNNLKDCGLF
Chain of Cytochrome P450 2C9 (Homo sapiens) (P11712 whole entry, looked up): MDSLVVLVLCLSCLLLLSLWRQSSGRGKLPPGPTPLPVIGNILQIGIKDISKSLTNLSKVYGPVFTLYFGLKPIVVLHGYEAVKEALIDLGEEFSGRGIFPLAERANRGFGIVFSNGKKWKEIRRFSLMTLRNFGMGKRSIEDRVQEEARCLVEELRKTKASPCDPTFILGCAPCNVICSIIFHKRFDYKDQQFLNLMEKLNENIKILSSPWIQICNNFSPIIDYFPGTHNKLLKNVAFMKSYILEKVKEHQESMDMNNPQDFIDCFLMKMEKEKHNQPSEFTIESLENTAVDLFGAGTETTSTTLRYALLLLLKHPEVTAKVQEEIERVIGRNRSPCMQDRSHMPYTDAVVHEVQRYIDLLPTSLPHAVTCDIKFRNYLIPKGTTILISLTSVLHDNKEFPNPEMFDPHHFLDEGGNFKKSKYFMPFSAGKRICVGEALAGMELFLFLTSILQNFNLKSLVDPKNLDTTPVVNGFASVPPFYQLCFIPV

As for `Nc1nc2ccc([N+](=O)[O-])cc2s1`, in [1], the Potency result is “inactive”.

Turning to `CC(C)NC[C@H](O)COc1cccc2[nH]ccc12`, the compound was classed as inactive in [2].

As to `O=C(O)c1cc(O)c(O)c(O)c1`, the Potency entry in experiment [1] and in experiment [3] was “inactive” in each case. Moreover, the compound was called inactive in experiment [4].

As for `O=C(O)/C=C\C(=O)O`, the Potency entry in experiment [1] and in experiment [3] was “inactive” in each case.

For the compound `Nc1ccc(O)c(C(=O)O)c1`, the Potency result in [1] and in experiment [5] was “inactive” throughout. Further, in [6], the Potency was 5.01 µM (active).

On to `c1cnc2c(c1)ccc1cccnc12`, for which the Potency result in [1], in experiment [7], in experiment [3], in [8] and in experiment [6] was “inactive” throughout. Further, the result in [2] was inactive.

For `Nc1ccc(O)c([N+](=O)[O-])c1`, the Potency result in experiment [1] and in [3] was “inactive” each time.

On to `CN1CCc2ccccc2Cc2[nH]c3ccccc3c2CC1`, for which, in experiment [2], the compound was called inactive.

Consider `c1ccc(-c2ccccn2)nc1`, for which, in [2], the result was inactive.

`CCCOC(=O)c1ccc(O)cc1`: the Potency result in experiment [1] is “inactive”.

For the compound `O=C1CN(/N=C/c2ccc([N+](=O)[O-])o2)C(=O)N1`, the Potency entry in experiment [1] was “inactive”. Besides, the call in experiment [4] was inactive.

Regarding `NO`, in experiment [2], the compound was called inactive.

For the compound `CN1CCC[C@H]1c1cccnc1`, the Potency entry in experiment [1] was “inactive”.

On to `c1ccc2sc(SSc3nc4ccccc4s3)nc2c1`, for which the Potency result in experiment [1] and in experiment [3] was “inactive” throughout.

Turning to `CC1(C)S[C@@H]2[C@H](NC(=O)[C@H](N)c3ccccc3)C(=O)N2[C@H]1C(=O)O`, the Potency result in experiment [1] was “inactive”.

For `N[C@@H](CC(=O)O)C(=O)O`, the outcome in [2] was inactive.

On to `O=C1NC(O)=NC1(c1ccccc1)c1ccccc1`, for which the compound was called inactive in experiment [2].

On to `CC(C)NCC(O)COc1cccc2ccccc12` (stereo not given), for which the Potency entry in [1] and in experiment [3] was “inactive” throughout. For the same compound, the compound was classed as inactive in experiment [4].

Regarding `CCCCCCCCCCCCCCCCCC(=O)O`, the Potency entry in [1] and in [3] was “inactive” in each case.

In the case of `S=c1[nH]c2ccccc2s1`, the Potency result in experiment [1] is “inactive”. Also, the compound was classed as inactive in [4].

On to `O=c1cc(-c2ccccc2)oc2ccccc12`, for which, in [1], the Potency entry was “inactive”.

As for `CN(C)c1ccc(C(=C2C=CC(=[N+](C)C)C=C2)c2ccccc2)cc1`, in experiment [1], the Potency was 1000 nM (active).

For `O=c1[nH]c2cc(C(F)(F)F)ccc2n1-c1cc(C(F)(F)F)ccc1O`, the compound was classed as inactive in experiment [2].

With `C#C[C@]1(O)CC[C@H]2[C@@H]3CCc4cc(O)ccc4[C@H]3CC[C@@]21C`, the Potency result in experiment [1] and in experiment [5] was “inactive” throughout.

For `NCCO`, the Potency entry in experiment [1] and in experiment [3] was “inactive” in each case.

`CN(C)CCC(c1ccc(Cl)cc1)c1ccccn1` (stereo not given): the Potency entry in experiment [1] and in experiment [3] was “inactive” throughout.

Regarding `NCCCCCCCCCCN`, in experiment [2], the compound was called inactive.

Turning to `CN(C)c1ccc(N=NS(=O)(=O)O)cc1`, the Potency entry in [1] and in experiment [3] was “inactive” in each case.

Consider `Nc1ccc([N+](=O)[O-])cc1O`, for which the Potency entry in [1] and in experiment [3] was “inactive” in each case.

For `O=S(=O)(c1cccc2c(I)cccc12)N1CCCNCC1`, the outcome in experiment [2] was inactive.

Turning to `COc1cc(CNC(=O)CCCC/C=C/C(C)C)ccc1O`, the Potency entry in [1] and in experiment [5] was “inactive” in each case. Also, the Potency in experiment [3] was 2510 nM (active). For the same compound, the compound was called inactive in [4].

As to `CC1(C)CCC=[N+]1[O-]`, the outcome in [2] was inactive.

Consider `CCCn1c(=O)c2[nH]c(-c3ccc(OCC(=O)NCCN)cc3)nc2n(CCC)c1=O`, for which, in experiment [2], the outcome was inactive. The Potency in experiment [3] is 2510 nM (active). Also, the Potency result in experiment [5] is “inactive”.

With `Oc1cc2c(cc1O)CN(C(=S)NCCc1ccc(Cl)cc1)CCC2`, in experiment [2], the result was inactive. The Potency in experiment [3] was 3160 nM (active); in experiment [6], 5.01 µM (active) and 316 nM (active). Besides, the Potency result in experiment [5] was “inactive”.

In the case of `Fc1ccc(C(OCCCc2cnc[nH]2)c2ccc(F)cc2)cc1`, the compound was classed as inactive in experiment [2]. Moreover, the Potency in [3] was 794 nM (active); in [8], 631 nM (active); in [6], 0.004 µM (active). In experiment [5], the Potency entry was “inactive”.

On to `NCCCCC(=O)O`, for which the compound was called inactive in [2] and in experiment [4]. Further, the Potency result in [3] and in experiment [8] was “inactive” in each case.

For the compound `N#C/C(=C\c1c[nH]c2ccccc12)C(=O)c1ccc(O)c(O)c1`, the outcome in experiment [2] was inactive. Also, the Potency in [3] was 7940 nM (active). In addition, the Potency result in experiment [5] was “inactive”.

Regarding `Cn1cc(C2=C(c3ccc(Cl)cc3Cl)C(=O)NC2=O)c2ccccc21`, in experiment [2], the call was inactive. The figures for the Potency in experiment [7] and in [3] were 10 µM (active) and 2000 nM (active), respectively. The Potency entry in [5] was “inactive”.

For `CN=c1nc(-c2ccccc2)n(-c2ccccc2)s1`, in experiment [2], the call was inactive. For the same compound, the values for the Potency in experiment [7] and in [6] were 2 µM (active) and 3.16 µM (active), respectively. Also, the Potency entry in experiment [5] and in experiment [9] was “inactive” each time.

For `CCCCN1CCC(n2c(=O)[nH]c3ccccc32)CC1`, the result in experiment [2] was inactive. The Potency result in experiment [7] and in experiment [9] was “inactive” each time. For the same compound, the Potency in experiment [8] was 3160 nM (active).

As for `O=c1[nH]c2ccccc2n1CCCN1CCN(C(c2ccccc2)c2ccccc2)CC1`, the call in [2] was inactive. Moreover, the Potency result in experiment [3] was “inactive”. Also, the figures for the Potency in experiment [5] and in experiment [8] were 15800 nM (active) and 794 nM (active), respectively.

With `O=C1C(SCCO)=C(SCCO)C(=O)c2ccccc21`, the call in experiment [2] was inactive. Further, the Potency was 12.6 µM (active) and 5.01 µM (active) in experiment [7]; 7940 nM (active) in experiment [8]; 501 nM (active) and 79.4 nM (active) in experiment [6]. The Potency entry in experiment [5] is “inactive”.

Take `N#C/C(=C\c1ccc(O)c(O)c1)C(=O)NCCCc1ccccc1`: in experiment [2], the call was inactive. In [3], the Potency was 2510 nM (active). In addition, the Potency entry in [5] is “inactive”.

Take `Clc1ccc(N2CCN(Cc3c[nH]c4ncccc34)CC2)cc1`: the outcome in experiment [2] was inactive.

On to `C[C@@H](NC(=O)/C(C#N)=C/c1ccc(O)c(O)c1)c1ccccc1`, for which the compound was called inactive in experiment [2]. Further, the Potency entry in experiment [7] and in experiment [5] was “inactive” in each case.

For the compound `O=C(Nc1ccccc1)c1cc([N+](=O)[O-])ccc1Cl`, in [2], the result was inactive. Also, the Potency entry in [7] was “inactive and 6.31 µM (active)”; in experiment [6], “inactive and 794 nM (active)”. The Potency entry in experiment [5] and in [8] was “inactive” in each case.
